ChEMBL document CHEMBL1961873, “Compounds: GSK PKIS; Assays: Nanosyn kinase panel” (2012)
Where “and” joins values, the source holds several entries; their conditions need not be identical. Identical values can stand only once.

Tests used:
[1] = molecular target: RAC-alpha serine/threonine-protein kinase (Homo sapiens) (UniProt P31749); conditions: at 0.1 µM
[2] = molecular target: RAC-alpha serine/threonine-protein kinase (Homo sapiens) (UniProt P31749); conditions: at 1 µM
[3] = molecular target: RAC-beta serine/threonine-protein kinase (Homo sapiens) (UniProt P31751); conditions: at 0.1 µM
[4] = molecular target: RAC-beta serine/threonine-protein kinase (Homo sapiens) (UniProt P31751); conditions: at 1 µM
[5] = molecular target: RAC-gamma serine/threonine-protein kinase (Homo sapiens) (UniProt Q9Y243); conditions: at 0.1 µM
[6] = molecular target: RAC-gamma serine/threonine-protein kinase (Homo sapiens) (UniProt Q9Y243); conditions: at 1 µM
[7] = molecular target: G protein-coupled receptor kinase 6 (Homo sapiens) (UniProt P43250); conditions: at 0.1 µM
[8] = molecular target: G protein-coupled receptor kinase 6 (Homo sapiens) (UniProt P43250); conditions: at 1 µM
[9] = molecular target: T1, Rhodopsin kinase GRK7 (Homo sapiens) (UniProt Q8WTQ7); conditions: at 0.1 µM
T1 sequence (whole entry): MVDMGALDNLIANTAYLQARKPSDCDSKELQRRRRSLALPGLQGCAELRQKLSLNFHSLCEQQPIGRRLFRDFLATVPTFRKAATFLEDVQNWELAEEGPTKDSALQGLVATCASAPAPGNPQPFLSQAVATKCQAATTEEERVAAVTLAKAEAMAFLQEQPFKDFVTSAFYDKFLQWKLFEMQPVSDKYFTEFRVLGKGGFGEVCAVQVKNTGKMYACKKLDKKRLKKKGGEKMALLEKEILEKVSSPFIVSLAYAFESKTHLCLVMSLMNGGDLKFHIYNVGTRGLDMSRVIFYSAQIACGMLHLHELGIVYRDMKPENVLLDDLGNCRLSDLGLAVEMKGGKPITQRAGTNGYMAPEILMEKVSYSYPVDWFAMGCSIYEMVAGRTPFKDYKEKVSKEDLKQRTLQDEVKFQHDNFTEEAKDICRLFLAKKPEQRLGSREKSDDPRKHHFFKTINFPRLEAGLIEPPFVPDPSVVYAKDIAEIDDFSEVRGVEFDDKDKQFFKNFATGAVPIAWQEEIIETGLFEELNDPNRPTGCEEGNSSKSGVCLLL

[10] = molecular target: T1, Rhodopsin kinase GRK7 (Homo sapiens); conditions: at 1 µM

RAC-alpha serine/threonine-protein kinase (Homo sapiens), sequence (P31749 whole entry): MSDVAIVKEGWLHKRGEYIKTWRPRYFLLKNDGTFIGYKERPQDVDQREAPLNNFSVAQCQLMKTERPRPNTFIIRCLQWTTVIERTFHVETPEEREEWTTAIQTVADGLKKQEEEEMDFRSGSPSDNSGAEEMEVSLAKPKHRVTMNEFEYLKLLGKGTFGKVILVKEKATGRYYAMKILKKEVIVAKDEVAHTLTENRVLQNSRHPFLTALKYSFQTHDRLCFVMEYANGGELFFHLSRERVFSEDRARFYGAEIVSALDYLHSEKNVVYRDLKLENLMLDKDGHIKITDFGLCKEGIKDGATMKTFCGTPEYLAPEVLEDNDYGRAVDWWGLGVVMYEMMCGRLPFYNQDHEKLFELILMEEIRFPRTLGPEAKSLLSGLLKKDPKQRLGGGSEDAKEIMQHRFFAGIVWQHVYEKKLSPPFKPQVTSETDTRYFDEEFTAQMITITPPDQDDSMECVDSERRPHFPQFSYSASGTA
G protein-coupled receptor kinase 6 (Homo sapiens), sequence (P43250 whole entry, looked up): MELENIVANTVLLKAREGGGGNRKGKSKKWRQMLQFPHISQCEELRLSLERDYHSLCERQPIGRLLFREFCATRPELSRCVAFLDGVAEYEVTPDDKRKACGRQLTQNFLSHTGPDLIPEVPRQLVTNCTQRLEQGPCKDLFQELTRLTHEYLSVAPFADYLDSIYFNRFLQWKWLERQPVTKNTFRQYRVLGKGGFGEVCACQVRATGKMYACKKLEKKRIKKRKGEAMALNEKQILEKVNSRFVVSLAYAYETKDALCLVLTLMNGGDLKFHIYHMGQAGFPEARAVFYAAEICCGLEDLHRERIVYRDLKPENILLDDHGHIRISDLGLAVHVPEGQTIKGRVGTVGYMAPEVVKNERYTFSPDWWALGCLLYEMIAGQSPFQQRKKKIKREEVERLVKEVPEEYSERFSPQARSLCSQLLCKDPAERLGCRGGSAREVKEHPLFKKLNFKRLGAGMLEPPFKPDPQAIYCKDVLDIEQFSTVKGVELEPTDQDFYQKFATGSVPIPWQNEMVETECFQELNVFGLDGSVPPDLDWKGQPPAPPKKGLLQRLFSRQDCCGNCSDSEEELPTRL
RAC-beta serine/threonine-protein kinase (Homo sapiens), sequence (P31751 whole entry): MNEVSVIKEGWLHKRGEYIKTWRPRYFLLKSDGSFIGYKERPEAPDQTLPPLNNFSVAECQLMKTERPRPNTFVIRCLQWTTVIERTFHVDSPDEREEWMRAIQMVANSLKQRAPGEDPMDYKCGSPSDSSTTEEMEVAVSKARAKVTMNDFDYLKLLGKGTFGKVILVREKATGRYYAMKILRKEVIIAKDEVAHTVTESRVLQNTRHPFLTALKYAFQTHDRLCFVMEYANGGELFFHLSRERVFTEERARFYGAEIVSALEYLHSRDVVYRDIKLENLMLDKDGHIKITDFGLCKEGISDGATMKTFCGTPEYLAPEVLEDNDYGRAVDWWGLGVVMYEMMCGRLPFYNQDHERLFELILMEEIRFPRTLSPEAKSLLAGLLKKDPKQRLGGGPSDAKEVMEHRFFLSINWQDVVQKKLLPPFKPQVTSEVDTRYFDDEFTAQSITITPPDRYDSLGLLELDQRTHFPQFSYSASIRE
RAC-gamma serine/threonine-protein kinase (Homo sapiens), sequence (Q9Y243 whole entry): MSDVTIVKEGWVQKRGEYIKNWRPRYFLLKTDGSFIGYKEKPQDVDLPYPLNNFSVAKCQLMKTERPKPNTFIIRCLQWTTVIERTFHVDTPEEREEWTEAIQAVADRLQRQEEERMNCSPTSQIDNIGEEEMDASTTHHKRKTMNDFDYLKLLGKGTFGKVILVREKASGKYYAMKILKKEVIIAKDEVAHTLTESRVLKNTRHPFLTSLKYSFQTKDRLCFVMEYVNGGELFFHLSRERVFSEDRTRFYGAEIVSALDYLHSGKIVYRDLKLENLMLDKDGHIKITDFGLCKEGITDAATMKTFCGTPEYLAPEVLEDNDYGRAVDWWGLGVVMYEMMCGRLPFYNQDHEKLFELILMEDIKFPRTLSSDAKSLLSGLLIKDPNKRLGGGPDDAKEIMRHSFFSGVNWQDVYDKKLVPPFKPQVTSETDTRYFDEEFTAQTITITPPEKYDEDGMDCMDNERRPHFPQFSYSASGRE

SMILES	inhibition [1]	inhibition [2]	inhibition [3]	inhibition [4]	inhibition [5]	inhibition [6]	inhibition [7]	inhibition [8]	inhibition [9]	inhibition [10]
COc1ccc(-c2nn3ncccc3c2-c2ccnc(Nc3ccc(F)c(F)c3)n2)cc1	0.52%	2.13%	1.56%	1.42%	1.4%	2.01%	7.85%	10.1%	6.45%	7.95%
Nc1nonc1-c1nc2cnccc2n1C1CC1	1.26% and -2.25%	8.06% and 5.34%	2.53% and -2.31%	5.04% and 2.15%	1.66% and -2.03%	6.38% and 2.16%	0.65% and 3.64%	6.46% and 11.6%	-3.85% and 3.25%	-0.48% and 7.79%
CC(C)c1ccc(-c2cc(-c3c[nH]nc3-c3ccccn3)ccn2)cc1	0.13%	0.07%	-0.03%	0.06%	1.01%	0.29%	-1.41%	-0.19%	2.99%	1.48%
N#Cc1ccc2c(-c3ccnc(NC4CC4)n3)c(-c3ccc(F)cc3)nn2c1	0.77%	-0.12%	0.14%	0.78%	0.56%	2.99%	1.67%	2.24%	4.35%	1.98%
Cc1ccc(-c2cc3c(NC(=O)C4CC4)ncnc3o2)cc1	0.96%	1.39%	1.6%	1.7%	3.51%	2.62%	3.77%	-1.16%	4%	1.88%
NS(=O)(=O)c1ccc(N/N=C2\C(=O)Nc3ccc(C(=O)NCc4ccncc4)cc32)cc1	1.33%	1.28%	2.42%	1.92%	1.54%	1.99%	5.6%	21.9%	2.04%	6.72%
O=C1Nc2ccccc2/C1=C1\CCc2cc(O)ccc21	1.29%	1.37%	1.86%	4.03%	3.35%	1.29%	2.32%	15%	3.45%	11.4%
CS(=O)(=O)CCNCc1ccc(-c2ccc3ncnc(Nc4ccc(OCc5ccccc5)cc4)c3c2)o1	0.6%	0.62%	0.5%	1.64%	0.25%	2%	3.01%	3.33%	4.51%	4.87%
COc1ccccc1-c1cc(/C=C2\C(=O)Nc3ncc(Br)cc32)cc(Br)c1O	0.67%	0.15%	1.96%	2.36%	1.93%	0.61%	5.35%	30.3%	28.7%	57.2%
COC(=O)Nc1nc2ccc(Oc3ccc(NC(=O)Nc4cc(C(F)(F)F)ccc4F)cc3)cc2s1	-0.37%	-0.66%	-0.14%	-0.64%	1.34%	-0.4%	-1.28%	-1.53%	-0.68%	6.1%
Fc1ccc(Nc2nccc(-c3c(-c4ccc(C(F)(F)F)cc4)nn4ncccc34)n2)cc1F	1.15%	1.34%	0.91%	1.4%	1.72%	1.36%	0.33%	-0.08%	2.15%	-0.32%
OCCCNc1nccc(-c2c(-c3ccc(F)cc3)nn3cc(C(F)(F)F)ccc23)n1	0.44%	0.71%	1.9%	0.18%	0.6%	0%	1.18%	-2.71%	-0.28%	-8.21%
CS(=O)(=O)Nc1ccc(-c2cc(-c3ccccc3)cc(C(N)=O)c2N)cc1	0.58%	-0.28%	0.22%	1.28%	-0.36%	2.53%	1.1%	1.69%	7.08%	1.49%
CNC(=O)c1sc(-n2cnc3cc(OC)c(OC)cc32)cc1OCc1ccccc1C(F)(F)F	0.98%	0.75%	0.84%	2.06%	1.19%	2%	0.06%	-0.11%	4.78%	3.47%
COc1ccc2ncn(-c3cc(O[C@H](C)c4ccccc4C(F)(F)F)c(C(N)=O)s3)c2c1	-0.49%	-0.66%	-0.92%	-0.19%	0.16%	0.41%	-0.28%	1.33%	-1.81%	5.21%
COc1cc(N2CCN(C(C)C)CC2)ccc1Nc1nc(Nc2cccc(F)c2C(=O)O)c2cc[nH]c2n1	0.12%	0.67%	1.27%	1.08%	0.73%	2.08%	6.59%	10.8%	3.79%	5.95%

SMILES	inhibition [1]	inhibition [2]	inhibition [3]	inhibition [4]	inhibition [5]	inhibition [6]	inhibition [7]	inhibition [8]	inhibition [9]	inhibition [10]
CCCNc1cccc(-n2ncc3c(N/N=C/c4ccncc4)ncnc32)c1	0.34%	-0.51%	0.22%	-0.08%	-0.05%	-1.08%	3.49%	3.97%	2.68%	4.45%
CCS(=O)(=O)c1ccc(OC)c(Nc2ncc(-c3cccc(F)c3)o2)c1	0.91%	0.05%	0.44%	3.48%	2.02%	8.05%	4.17%	2.93%	9.79%	3.77%
c1ccc(-c2n[nH]cc2-c2ccnc(-c3ccc(OCCn4ccnc4)cc3)c2)nc1	-1.55%	0.14%	-0.98%	0.73%	-0.34%	1.01%	1.73%	4.13%	-0.12%	4.02%
Cc1nnc(-c2cccc(-c3ccc(C(=O)NCC4CC4)cc3)c2)o1	0.55%	1.35%	2.63%	1.84%	1.35%	1.48%	3.35%	10.4%	6.78%	6.04%
CN1CCC(n2cnc(-c3ccc(F)cc3)c2-c2ccnc(NCCO)n2)CC1	0.7%	1.07%	1.3%	1.3%	1.33%	2.14%	4.71%	6.12%	4.41%	7.73%
Nc1nccc(-c2c(-c3ccc(F)cc3)ncn2C2CCNCC2)n1	-2.52% and -0.57%	-1.44% and -0.36%	-2.1% and -0.23%	-2.04% and 0.22%	-2.91% and 1.34%	-1.79% and 2.95%	-0.3% and 1.54%	1.28% and -0.27%	-9.73% and -0.04%	-3.87% and -0.11%
CS(=O)(=O)Nc1ccc(-c2ccc3c(NC(=O)C4CC4)n[nH]c3c2)cc1	1.74%	2.3%	1.58%	4.27%	3.61%	0.93%	2.24%	1.55%	5.28%	2.36%
NS(=O)(=O)c1ccc(N/N=C2\C(=O)Nc3cccc(CCc4ccncc4)c32)cc1	0.52%	0.04%	-0.35%	0.27%	0.45%	1.65%	0.11%	1.61%	7.3%	5.05%
CCn1c(-c2nonc2N)nc2cncc(C(=O)NCCNC)c21	1.98%	17.7%	3.28%	10.5%	4.31%	26.2%	-0.59%	5.57%	9.46%	7.46%
FC(F)(F)CNc1nccc(-c2cnn3ncccc23)n1	0.05%	0.65%	1.43%	0.42%	0.5%	1.33%	-2.66%	-0.41%	3.21%	0.87%
CCN1CCC(C(=O)Nc2n[nH]c3nnc(-c4cccc(F)c4F)cc23)CC1	-0.41%	-1.03%	-1.1%	-0.35%	-1.17%	2.44%	-2.23%	1.97%	3.51%	-1.02%
CNC(=O)c1ncccc1Nc1nc(Nc2cc3c(cc2OC)CCCN3C(=O)CN(C)C)nc2[nH]ccc12	1.11%	1.38%	2.81%	2.14%	2.74%	1.71%	14.5%	56.7%	16.9%	50.4%
COc1c(C(N)=O)cc(-c2ccc(Cl)cc2)cc1-c1ccc(S(N)(=O)=O)cc1	1.15%	2.28%	2.77%	1.74%	1.8%	3.15%	4.42%	7.23%	10.6%	2.21%
CN1CCN(Cc2ccc(-c3cc4ncnc(Nc5ccc(OCc6cccc(F)c6)c(Cl)c5)c4s3)o2)CC1	2.3% and 0.84%	0.33% and 0.82%	1.77% and 3.25%	4.18% and 1.52%	0.53% and 1.8%	4.32% and 3.89%	-0.68% and 8.35%	-0.78% and 9.33%	9.19% and 5.43%	0.67% and 9.84%
CC1=C(C(=O)Nc2ccc3[nH]ncc3c2)C(c2ccc(F)cc2)N=C(c2ccc(C(F)(F)F)nc2)N1 (stereo not given)	0.83%	1.06%	1.39%	1.43%	1.44%	1.68%	3.1%	-2.54%	0.19%	-2.93%
